Experimental data reported in PubChem BioAssay (NCI).
About 79,000 compounds went through this panel and 15% of them were active in at least one assay; those are over-represented in the sample as a whole. Unmarked numbers belong to inactive results. Active and inactive are the calls of the source. No stated cut-off is given here; in the data, active means growth inhibition above about 70%; inactive means the rest.

Assays:
[1] = NCI Yeast Anticancer Drug Screen. Data for the rad50 strain (AID 155);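 further: 0% = growth of vehicle-only cultures of the same strain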; details: S. cerevisiae rad50 strain growth inhibition; at 50.0 µM; hits give high values
Summary of the method: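 Relative growth inhibition (compound vs vehicle) was measured in yeast with a defined repair-gene alteration.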

[2] = NCI Yeast Anticancer Drug Screen. Data for the mec2-1 strain (AID 157); details: S. cerevisiae mec2-1 strain, at 50.0 µM, hits give high values
Summary of the method: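 Readout is yeast growth inhibition, normalised to vehicle-treated controls, in the mec2-1 strain exposed to compound.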

[3] = NCI Yeast Anticancer Drug Screen. Data for the sgs1 mgt1 strain (AID 161);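 further: 0% = growth of cultures given vehicle only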; details: S. cerevisiae sgs1 mgt1 strain, at 50.0 µM, hits give high values
Summary of the method: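 Percent growth inhibition was derived by comparing compound-exposed mutant yeast with vehicle-exposed cultures. The strain carries alterations in DNA damage repair.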

[4] = NCI Yeast Anticancer Drug Screen. Data for the cln2 rad14 strain (AID 165);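 further: 0% = growth equal to vehicle treated cultures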; details: S. cerevisiae cln2 rad14 strain, at 50.0 µM, hits give high values
Summary of the method: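 Relative to vehicle controls, growth inhibition of compound-treated cln2 rad14 yeast was recorded.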

[5] = NCI Yeast Anticancer Drug Screen. Data for the bub3 strain (AID 167); details: S. cerevisiae bub3 mutant strain, at 50.0 µM, hits give high values
Summary of the method: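 Screening used yeast with an engineered genetic alteration affecting cell cycle control. Compound-exposed cultures were compared with vehicle cultures, and reduced growth was taken as inhibition.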

[6] = NCI Yeast Anticancer Drug Screen. Data for the mlh1 rad18 strain (AID 175); details: S. cerevisiae mlh1 rad18 strain growth inhibition; at 50.0 µM; hits give high values
Summary of the method: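 Test agents were incubated with a yeast strain of defined genotype (DNA damage repair defect). Inhibition of growth was derived by comparison with vehicle-exposed cultures.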

Compound | growth inhibition [1] | growth inhibition [2] | growth inhibition [3] | growth inhibition [4] | growth inhibition [5] | growth inhibition [6]
CC1=CC(=O)OC1=O | 4.9% | 15% | 2.15% | 8.9% | 5.9% | 22%
c1ccc2cc(CCc3cc4ccccc4cn3)ncc2c1 | 10.2% | 11.4% | 7% | -16.1% | 24.4% | 25.6%
Cc1ncc2c(n1)NC(=O)NC2 | 17.1% | 13.5% | -16.6% | 0.9% | -23.1% | -13.9%
CCC(/C=N\NC(=O)CCCC(=O)N/N=C/C(CC)CC)CC | -0.5% | -8.5% | -18.6% | 5.65% | 5.8% | -0.35%
N#CCCS(=O)(=O)O | 29.1% | 21.9% | -6.9% | 1.95% | 15.9% | 13.8%
CNn1c(-c2ccccc2)n[nH]c1=O | 6.65% | 2.85% | 11.4% | 26.2% | 6.45% | 19.4%
Cc1cccc(C)c1NC(=O)C(=O)CC(=O)c1cccc([N+](=O)[O-])c1 | 45.4% | 11.9% | 2.2% | 24.4% | 19.2% | 40.9%
CCCCCCCCCCCCCCCCCCOC(=O)C1CCCN1 (stereo unspecified) | -10% | 22.9% | 12.8% | 3.15% | 12.4% | 8.6%
C(=Nc1ccc(N2CCOCC2)cc1)c1ccc2c(c1)OCO2 | -15.4% | -7% | -15.2% | -49.5% | -21.7% | -22%
N#CC1=CNc2ccccc2N=C1N | 8.55% | -4.75% | 28.4% | 8.55% | 28.2% | 24.1%
CN(C)CC1CCCCC1O (stereo unspecified) | -4.75% | -5.85% | -5.3% | 25.1% | 1.95% | -7.35%
CCNC(=S)NC1CCCCC1 | -8.35% | 5.15% | 3.65% | -4.05% | -13.1% | 12.3%
COc1ccc(NC(=O)CC(=O)N/N=C(/C)c2cc3cc(N=Nc4ccccc4Cl)ccc3oc2=O)cc1 | 11.3% | 14.2% | 24.1% | 34% | -11.8% | -10.2%
Nc1ccc2c(c1)Cc1c-2cc(Br)c(N)c1Br | 4.95% | -6.85% | 9.5% | -39.2% | 1.9% | -6.75%
Cc1cc(C)c(NC(=O)NC2CCCCC2)c(C)c1 | 4.7% | 7.05% | 23.6% | -3.55% | 34% | 31.1%
N#CC1=CCc2ccccc2N1C(=O)Oc1ccccc1 | 58.5% | 12.7% | 50% | 19.4% | 64.6% | 47.2%
N=C1N=C(N)C(CCCOc2cc(Cl)ccc2Cl)(CCCOc2cc(Cl)ccc2Cl)C(N)=N1 | 99% (active) | 95.5% (active) | 97.4% (active) | 98.5% (active) | 98.9% (active) | 98% (active)
CCOc1c(N=Nc2ccccc2)c(C)nn1C(N)=S | -55.9% | -24.6% | 9.95% | -40.9% | 0.4% | 3.4%
CN(C)N=Nc1ccc(Cl)cc1C(=O)O | 14.8% | 12.3% | 20.7% | 2.2% | 17.9% | 41%
O=C(Nc1cccc([N+](=O)[O-])c1)c1ccc(Cl)cc1 | -5.95% | -10.8% | 8% | -49.5% | -9.5% | -3.95%
C/C(=N\N)c1ccc(-c2ccccc2)cc1 | 10.6% | 8.9% | 6.45% | -32.8% | -30.7% | -5.4%

Compound | growth inhibition [1] | growth inhibition [2] | growth inhibition [3] | growth inhibition [4] | growth inhibition [5] | growth inhibition [6]
O=C(/C=C\c1ccccc1)OC(c1ccccc1)c1ccc(Br)cc1 (stereo unspecified) | 17.9% | 6.25% | 14.1% | -3.95% | -3.4% | 8%
Cc1ccc([Si](C)(C)c2ccccc2)cc1 | -2.4% | 13.6% | -2.65% | 7.7% | 9.7% | 4.9%
O=C1OC2(CC1n1cnc3ccccc3c1=O)C(=O)Nc1ccccc12 (stereo unspecified) | 4.3% | -21.2% | 8.5% | 8.3% | -1.15% | 11.2%
C=C1OC(C2CCCCC2)=C(C(=O)OCC)C1C (stereo unspecified) | -9.6% | -17.2% | -39% | -21.1% | 1.9% | -9.45%
NC(=S)NN/C=C(\C=Nc1ccccc1)[N+](=O)[O-] | 8.15% | -3.3% | 4.15% | 0.4% | 0.15% | 1%
Cc1ccc(Cl)cc1NC(=O)CCc1ccccc1 | 3.7% | 22.1% | 23.6% | -1.6% | 4.25% | 21.1%
CC[N+](C)(CC)c1ccccc1 | -4.35% | -54.3% | -18.6% | 0.3% | -33.5% | 1.1%
CCCCCCCCCCCCCCCCOc1ccc(C(=O)O)cc1 | 1.4% | 0.75% | 5.3% | 8.35% | 3% | -16%
CC(=O)Nc1cc(C)ccn1 | 1.2% | 0.6% | 10.6% | -35% | -2.95% | 19.4%
C/C(=N\NC(N)=O)c1cc2cc([N+](=O)[O-])ccc2oc1=O | -2.2% | 23.6% | 16.1% | -7.85% | -12.6% | 8.5%
NC(=S)N/N=C/c1ccccc1S(=O)(=O)O | 1.9% | -12.8% | -9.75% | -16.2% | 0.05% | -4.7%
CCC(=O)NC(Nc1cccc(F)c1C)(C(F)(F)F)C(F)(F)F | -22.4% | 23.4% | -37.4% | 14.7% | 7.25% | -5.5%
COC1CC(OC2C(C)OC(OC3C(C)OC(OC4C(C)OC(O[C@H]5CC[C@@]6(C)C(=CC[C@]7(O)[C@@H]6C[C@@H](OC(=O)/C=C/c6ccccc6)[C@@]6(C)[C@]7(O)CC[C@@]6(O)C(C)=O)C5)CC4OC)CC3OC)CC2OC)OC(C)C1O (stereo partly specified) | 31% | 19.2% | 5.35% | 25.9% | 7.15% | -27.6%
Cc1ccc2nccc(C)c2c1 | -27.8% | -45.1% | -19.6% | -14.7% | -27.6% | -7.8%
CC(C)(C)/[N+]([O-])=C/C(c1ccccc1)C(/C=[N+](/[O-])C(C)(C)C)c1ccccc1 (stereo unspecified) | -3.5% | -4.5% | -15.3% | 3.85% | -2.1% | -18.6%
CC(C)(C)N(C/C=C/CN(Cc1ccccc1)Cc1ccccc1)C(C)(C)C | 32.8% | 16.2% | 25.6% | 10.8% | 19.8% | 22.7%
O=c1[nH]c(=O)n(C2OC(CO)C(O)C2O)cc1Oc1ccccc1 (stereo unspecified) | 7.8% | 2.9% | 4.2% | 12.4% | -0.4% | -13.8%
COc1ccc(C(O)(c2ccccc2)c2nccc3ccccc23)cc1 (stereo unspecified) | 6.6% | 3.75% | 30.4% | 1.45% | 10.3% | -9.4%
CCCCCCSC#N | 34.8% | 13.9% | -8.75% | 18.1% | 15.2% | 7.05%
O=C(O)c1cccc(N=Nc2ccccc2)c1O | 22.1% | -12.4% | 4.65% | -7.1% | 6.05% | 10.7%
